{"source": "PubChem BioAssay (NCI)", "note": "About 83,000 compounds went through this panel and 20% of them were active in at least one assay; those are over-represented in the sample as a whole.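 Negative percent growth values reflect cell death: -40 means 40% of the cells present at the start died, and -100 means all died.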 The source made the active and inactive calls. The calls were made as follows: active = growth percent below 10; inactive = the rest.", "data": [{"tested_on": "MDA-MB-468 breast", "experiment": "NCI-60 one-dose screen, 48 h (100 = growth as untreated, 0 = no growth, -100 = all killed)", "settings": "10 µM unless noted", "values": [{"smiles": "Cc1ccc2c(c1)Oc1nc(N)c(C#N)c(N)c1C2Sc1ccc(F)cc1", "note": "(stereo not given)", "growth": "-72.6% (active)"}, {"smiles": "NC1C(N)C(N)C1N", "note": "(stereo not given)", "growth": "122% (inactive)"}, {"smiles": "CC(C)N1CN2C(=S)NC3C2N(C1)C(=S)N3C", "note": "(stereo not given)", "growth": "101% (inactive)"}, {"smiles": "CCOC(=O)C1=C(N)Oc2c(sc3c(C)cccc23)C1c1ccc(OC)cc1", "note": "(stereo not given)", "growth": "0.934% (active)"}, {"smiles": "COc1cc(C2C3=C(COC3=O)Nc3cc4c(cc32)CCC4)cc2c1OCO2", "note": "(stereo not given)", "growth": "-8.49% (active)"}, {"smiles": "Cc1c(-c2ccc(C3CCCCC3)cc2)nc2ccc(F)cc2c1C(=O)O", "growth": "74.4% (inactive)"}, {"smiles": "COc1cc(/C=C/c2cc(/C=C/c3ccc(O)c(OC)c3)n(-c3ccccc3)n2)ccc1O", "growth": "-31.9% (active)"}, {"smiles": "COc1cc2oc(-c3ccc(NC(=O)c4ccccc4)cc3)cc(=O)c2c(OC)c1OC", "growth": "96.5% (inactive)"}, {"smiles": "COc1ccc(-c2cnc3ccnn3c2-c2cc(OC)c(OC)c(OC)c2)cc1", "growth": "2.83% (active)"}, {"smiles": "C=CC(=O)N1CCN(c2ccc3cccc(NC(=O)c4cnc(C)cn4)c3n2)CC1", "growth": "1.58% (active)"}, {"smiles": "CCCCCCCCCCCCC1CCC/C=C\\CCC(=O)O1", "note": "(stereo not given)", "growth": "100% (inactive)"}, {"smiles": "O=C(Nc1ccccc1O)c1ccc(CNC(=O)c2sccc2Nc2ccnc(C(F)(F)F)c2)cc1", "growth": "14.8% (inactive)"}, {"smiles": "CCOC(=O)C1=C(C)N=C2Sc3cccc(OC)c3N2[C@H]1c1ccccn1", "growth": "108% (inactive)"}, {"smiles": "CC(=O)CCS(=O)c1ccccc1", "note": "(stereo not given)", "growth": "104% (inactive)"}, {"smiles": "CC(=O)Nc1ccc([I+]c2ccc([N+](=O)[O-])cc2)cc1", "growth": "41.7% (inactive)"}, {"smiles": "O=C1NN(c2ccccc2)C(c2cccnc2)=N/C1=C\\c1cccnc1", "growth": "90% (inactive)"}, {"smiles": "CCCCc1oc2ccccc2c1C(=O)c1cc(I)c(OCCN(CC)CC)c(I)c1", "growth": "-87.4% (active)"}, {"smiles": "O=C1/C(=C/c2ccc(C(F)(F)F)cc2)COc2ccc(O)cc21", "growth": "100% (inactive)"}, {"smiles": "O=C(Nc1ccc(Nc2ccncc2)cc1)c1ccc(Nc2ccnc3ccc([N+](=O)[O-])cc23)cc1", "growth": "83.4% (inactive)"}, {"smiles": "Cc1cccc2c(=O)c3c(sc12)c(NCCCNCCO)nc1ccccc13", "growth": "16.3% (inactive)"}, {"smiles": "C=C1c2c(Cl)ccc(O)c2C(O)=C2C(=O)[C@]3(O)C(O)=C(C(N)=O)C(=O)[C@@H](N(C)C)[C@@H]3[C@@H](O)[C@H]12", "growth": "-4.52% (active)"}, {"smiles": "CCSc1ccc([C@@H]2[C@@H](N)C(=O)N2c2cc(OC)c(OC)c(OC)c2)cc1", "growth": "17% (inactive)"}, {"smiles": "CC1CCCC(CC(N)=O)CC1", "note": "(stereo not given)", "growth": "97.9% (inactive)"}, {"smiles": "C=C1c2c(C)nn(-c3ccc(S(N)(=O)=O)cc3)c2N(C)C23CC1C1(C)c4c(C)nn(-c5ccc(S(N)(=O)=O)cc5)c4N(C)C(C)(CC12)C3", "note": "(stereo not given)", "growth": "0.632% (active)"}, {"smiles": "c1ccc2cc(Cn3c[n+](Cc4ccc5ccccc5c4)c4ccccc43)ccc2c1", "growth": "-21% (active)"}, {"smiles": "O=C(NS(=O)(=O)c1ccccc1)n1cc(-c2ccncc2)c(-c2cc(O)cc(Cl)c2)n1", "growth": "98.4% (inactive)"}, {"smiles": "Cc1cc(Br)ccc1-n1cc(C#N)c(N)c1C(=O)c1ccc(Br)cc1", "growth": "93.4% (inactive)"}, {"smiles": "CC1O[C@@H]2C[C@@](O)([C@H]1O)n1c3ccccc3c3c4c(c5c6ccccc6n2c5c31)C(=O)NC4=O", "note": "(stereo not given in full)", "growth": "3.51% (active)"}, {"smiles": "CC(C)(C)c1cc(NC(=O)Nc2ccc(-c3cn4c5c(sc4n3)CCc3c[nH]cc3-5)cc2)no1", "growth": "22.6% (inactive)"}, {"smiles": "O=C1OC(/C=C/c2ccccc2)=NC/1=C/c1ccccc1[N+](=O)[O-]", "growth": "101% (inactive)"}, {"smiles": "Cc1ccc(Cc2cnc(NC(=O)/C=C/c3cccc(C)c3)s2)cc1", "growth": "1.34% (active)"}, {"smiles": "Clc1cc(Cl)c(Cl)nn1", "growth": "102% (inactive)"}, {"smiles": "CCC(c1ccc(O)cc1)C(CC)c1ccc(O)c(F)c1", "note": "(stereo not given)", "growth": "69.5% (inactive)"}, {"smiles": "COc1cc(-c2n/c(=C\\c3c(O)[nH]c4ccc(Cl)cc34)cc3c2=Nc2ccccc2-3)ccc1F", "growth": "-7.14% (active)"}, {"smiles": "CCOC(=O)CC1CSC(N/N=C/c2ccc(F)c(Br)c2)=N1", "note": "(stereo not given)", "growth": "116% (inactive)"}, {"smiles": "O=c1oc2cc(OS(=O)(=O)c3ccccc3)ccc2c2c1CCCCC2", "growth": "44.3% (inactive)"}, {"smiles": "c1cc(OCCN2CCCCC2)cc(-c2n[nH]c3ccc(-c4ncn[nH]4)cc23)c1", "growth": "93% (inactive)"}, {"smiles": "CN(C)CCCOc1ccc(NC2=C(Cl)C(=O)C(Nc3ccc(OCCCN(C)C)cc3)=C(Cl)C2=O)cc1", "growth": "-57.2% (active)"}, {"smiles": "Cc1c(C(=O)NCCC(=O)NO)sc2ncnc(Nc3ccc(F)c(Cl)c3)c12", "growth": "103% (inactive)"}, {"smiles": "O=C(CCCCCCNC(=O)c1csc(Br)n1)NO", "growth": "26.6% (inactive)"}]}]}
